Measured values taken from PubChem BioAssay AID1117361 (Southern Research Institute, 2015).
In all, about 3,600 compounds went through this assay and about 900 (25%) were called active. How the calls were made is not given here. Not all results are given here. Entries with a potency or affinity are not part of this list.

These compounds were tested against Protein Tat (Human immunodeficiency virus type 1 group M subtype B (isolate HXB2)) (UniProt P04608) (assay: HIV-1 Tat–TAR interaction blockers – biochemical, fluorescence polarization, FAM-labeled TAR RNA, counter-screen for Vif-APOBEC3G degradation inhibitor project, dose response (AID 1117361)). Settings: Tat-TAR RNA binding; series mostly up to 100 µM; inhibition: at the top concentration.

Structure (SMILES) | inhibition | outcome
COc1ccc(NC(=O)O/N=C/c2ccccc2Cl)cc1 | 3.3% (inactive) | –
Cc1ccc(OCC(=O)NNC(=O)CCc2ccccc2)cc1 | – | inactive
Cc1ccc(S(=O)(=O)N/N=C/c2ccc(OCC(=O)Nc3ccccc3Cl)cc2)cc1 | 7.43% (inactive) | –
COc1ccc(OC)c(NC(=O)CCN2CCC(C)CC2)c1 | 14.2% (inactive) | –
COc1ccccc1N(C)S(=O)(=O)c1ccc(C(=O)NC(C)(C)C)cc1 | – | inactive
Cc1ccn(C(=O)c2cc3ccccc3oc2=O)n1 | 0.68% (inactive) | –
COc1ccc(-n2ncc3c(N4CCC(C(N)=O)CC4)ncnc32)cc1 | – | inactive
CCCn1c(SCC(=O)c2cc(C)ccc2C)n[nH]c1=O | 12.8% (inactive) | –
Cc1cccc(-n2c(=O)cc(N3CCN(c4ccc(F)cc4)CC3)[nH]c2=O)c1 | – | inactive
Cc1ccc(C)c(-n2c(SCC(N)=O)nnc2-c2ccccn2)c1 | 9.46% (inactive) | –
CCOC(=O)CSc1nnc(CNC(=O)c2ccccc2OC)n1-c1ccc(OC)cc1 | 4.09% (inactive) | –
CCOc1ccc(-n2c(SCC(N)=O)nnc2-c2cccnc2)cc1 | 9.9% (inactive) | –
S=C1NC2(CCCCCC2)N=C1c1ccccc1 | – | inactive
Cc1ccc(C)c(/C(O)=C2/C(=O)C(=O)N(CCN3CCOCC3)C2c2ccco2)c1 (configuration not stated) | 10.3% (inactive) | –
COc1ccc(OC)c(NC(=O)CC2C(=O)NCCN2C(=O)Nc2cccc(Cl)c2)c1 (configuration not stated) | 23.1% (inactive) | –
O=C(O)C1CCN(S(=O)(=O)/C=C/c2ccccc2)CC1 | – | inactive
Cc1ccnc(N2CCC(C(=O)NNC(=O)c3ccccc3C)CC2)n1 | – | inactive
CCn1c(CNC(=O)Cc2ccc(OC)cc2)nnc1SCC(=O)Nc1ccc(C(=O)O)cc1 | 5.77% (inactive) | –
Cc1nn(C(=O)c2cccnc2)c(C)c1C | 6.08% (inactive) | –
COC(=O)Cc1c(C)nc2nc(-c3cccnc3)[nH]n2c1=O | – | inactive
O=C(NCc1ccco1)C1CCCN(S(=O)(=O)c2cccc3nsnc23)C1 (configuration not stated) | 4.05% (inactive) | –
c1ccc(SCc2nc3ccccc3[nH]2)cc1 | – | inactive
COc1cc(/C=C(\C#N)c2nc3ccccc3[nH]2)c([N+](=O)[O-])cc1OCc1ccccc1 | 16.2% (inactive) | –
CC1(C)C2CCC1(CS(=O)(=O)Nc1cccc(S(N)(=O)=O)c1)C(=O)C2 (configuration not stated) | 3.3% (inactive) | –

Structure (SMILES) | inhibition | outcome
COc1ccc(N2CCN(C(=O)c3c(-c4ccccc4)noc3C)CC2)cc1 | 13% (inactive) | –
COc1ccc(NC(=O)c2c(OC)cccc2OC)c(OC)c1 | – | inactive
COc1ccc(OC)c(NC(=O)NCc2ccc(F)cc2)c1 | 12.2% (inactive) | –
Cn1nc(CC(=O)NCCN2C(=O)CSC2=O)c2ccccc2c1=O | 5.46% (inactive) | –
CCOc1ccc(-n2c(SCC(=O)Nc3cc(C)on3)nnc2-c2c[nH]c3ccccc23)cc1 | 25.1% (inactive) | –
COc1cccc(NC(=O)Nc2nnc(N3C(C)CCCC3C)s2)c1 (configuration not stated) | – | inactive
COC(=O)c1cc(=O)n(Cc2ccc3c(c2)OCO3)c(=Nc2ccc(F)c(Cl)c2)s1 | – | inactive
COCCn1c(SCC(=O)Nc2ccccc2F)nc2c([nH]c3ccccc32)c1=O | – | inactive
O=C(O)CN1C(=O)CSc2ccccc21 | – | inactive
COc1ccc(Nc2nc3ccccc3nc2-n2nc(C)cc2C)cc1 | – | inactive
COc1ccc(NC2=NC(C)(CO)CS2)cc1 (configuration not stated) | – | inactive
CCOC(=O)C(C(=O)OCC)C(CC(=O)C1CC1)c1ccccc1 (configuration not stated) | – | inactive
CCCCCCCCNc1ncnc2ccccc12 | 6.08% (inactive) | –
O=C(O)/C=C/C(=O)NNc1ncnc2ccccc12 | – | inactive
O=C(CSc1nnc(CNC(=O)c2ccccc2F)o1)c1ccccc1 | – | inactive
CCc1ccccc1NC(=O)c1cc2ncc(Br)cn2n1 | 3.41% (inactive) | –
COc1ccc(Br)c(C(=O)NC(C)(C)CO)c1 | 9.9% (inactive) | –
O=[N+]([O-])c1ccc2c([N+](=O)[O-])ccc3c2c1CC3 | 5.01% (inactive) | –
CCC(=O)Nc1cccc(-c2nc3ccccc3c(=O)o2)c1 | 1.35% (inactive) | –
O=C(O)CSCc1c(F)cccc1Cl | – | inactive
CC(C(=O)NCC1CCCCC1)N(C)Cc1ccc(Br)cc1 (configuration not stated) | – | inactive
O=S(=O)(O)c1cccc2c(N=Nc3ccc(O)c4ncccc34)cccc12 | 3.01% (inactive) | –
O=C(c1ccccc1)c1ccc(OC(=O)N2CCOCC2)cc1 | – | inactive
O=C(c1ccc(-n2cnnn2)cc1)N1CCOCC1 | – | inactive

Structure (SMILES) | inhibition | outcome
CC(C)CCNC(=O)c1ccc2c(SCC(=O)O)c3c(nc2c1)CCC3 | 4.95% (inactive) | –
CCC(CC)C(=O)Nc1cccc(C(=O)N2CCOCC2)c1 | – | inactive
O=C(Nc1cccc(S(=O)(=O)N2CCCCC2)c1)c1ccc2c(=O)n3c(nc2c1)CCCCC3 | – | inactive
CCOC(=O)C1CCN(C(=O)c2ccc3snnc3c2)CC1 | 4.12% (inactive) | –
CCOC(=O)N1CCN(C(=O)c2ccc(NC(=O)c3ccc(C)cc3)cc2)CC1 | 0.68% (inactive) | –
O=C(NNC(=O)c1ccccc1-n1cccc1)c1ccc(Cl)c(Cl)c1 | 3.38% (inactive) | –
CC(C)(C)NC(=O)c1cnn2c1NC(c1ccc(F)cc1)CC2C(F)(F)F (configuration not stated) | – | inactive
CN(C)C=NC(=O)/C(C#N)=C1\CCc2ccccc2N1 | 4.77% (inactive) | –
Nn1c(SCC(=O)NCCc2ccc(F)cc2)nnc1C1CCCCC1 | 8.25% (inactive) | –
COc1ccccc1CNC(=O)CCS(=O)(=O)c1ccc2c(c1)CCCN2C(C)=O | 6.76% (inactive) | –
CCOC(=O)Nc1ccc2c(CN3C(=O)NC4(CCCC4)C3=O)cc(=O)oc2c1 | 3.41% (inactive) | –
Cc1ccc(N(CN2C(=O)C3CC=CCC3C2=O)C(=O)c2ccco2)cc1Cl (configuration not stated) | 25.2% (inactive) | –
CCc1[nH]nc2c1C1(CCN(C(=O)OCc3ccccc3)CC1)C(C#N)=C(N)O2 | – | inactive
Cc1[nH]c2ccccc2c1Cc1nnc(SCc2ccccc2)o1 | 28.4% (inactive) | –
Cn1cc(CN2CCN(CCO)CC2)c(-c2ccc(Oc3ccccc3)cc2)n1 | – | inactive
O=c1ccccn1Cc1c(F)cccc1Cl | 20.3% (inactive) | –
CCc1c(O)nc(N2CCN(Cc3ccccc3)CC2)[nH]c1=O | 4.73% (inactive) | –
CCOC(=O)c1cnc(-c2ccccc2)nc1Oc1ccc(C)cc1 | 4.77% (inactive) | –
CCOc1ccc(-n2c(C)nc(O)c2N=Nc2ccccc2)cc1 | – | inactive
CCOC(=O)Cn1c(=O)n(CC(=O)OCC)c2ccccc21 | 1.35% (inactive) | –
CCOc1ccc(C(=O)N2CCCN(C(=O)c3ccc(OCC)cc3)CC2)cc1 | – | inactive
CCOc1ccccc1NC(=O)Cn1c(-c2ccc(Cl)cc2)noc1=O | – | inactive
CCOc1ccccc1CNC(=O)Cn1c(=O)oc2ccccc21 | – | inactive
Cc1sc(NC(=O)CN2CCOCC2)nc1-c1ccc2c(c1)CCN2S(=O)(=O)c1ccccc1 | 16.9% (inactive) | –
